Data on 175 sequences can be found in publication PMC6212790, “How bacterial xenogeneic silencer rok distinguishes foreign from self DNA in its resident genome”.

In all, about 33,000 sequences were measured (“e-score”: median about -0.038, highest 2% from about 0.33 on). Many of the other results were omitted from the sample, so the highest values are more common in it than they were.

This test concerns the target T1, GST-Rok-C97-191 (Bacillus subtilis subsp. subtilis str. …, UniProt O34857 97-191).
T1 sequence: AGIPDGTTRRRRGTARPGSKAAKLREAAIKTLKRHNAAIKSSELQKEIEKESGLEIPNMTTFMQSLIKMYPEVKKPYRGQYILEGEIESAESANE
Kind of test: protein binding microarray; Rok is a gene silencer of Bacillus subtilis; high values mean tight binding. The conditions noted are these: protein: recombinant; tags: GST (pTH5325, pDEST15-Magic modified); dsDNA, one strand shown. An outline of the steps: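 Every oligonucleotide joins a 25-mer constant primer to a 35-mer variable part drawn from a de Bruijn sequence of order 10, so each non-palindromic 8-mer appears at least 32 times and each palindromic 8-mer 16 times. The preference for every 8-mer is reported as a unitless, rank-based enrichment score (E-score). This score spans 0.5 for the most favored 8-mer to −0.5 for the most disfavored.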
Take GACAACAA: the binding signal stood at -0.114 E-score. Regarding ATCTACAC, the binding signal is 0.273 E-score. Turning to TCTACTCA, the binding signal was 0.188 E-score. As for CTTACTAC, the binding signal was determined as 0.171 E-score.

Turning to GAGAGCTC, the binding signal is -0.123 E-score.

On to AAATCTAA, for which the binding signal was 0.202 E-score. As for GTTATTTA, the binding signal worked out at 0.273 E-score.

For ACTATTAA, the binding signal amounted to 0.302 E-score. As for GGAAAAAA, the figure is -0.0552 E-score; as for GTTGAATA, 0.173 E-score. As for CGATTATA, the figure is 0.261 E-score; as for AGACAATA, 0.0922 E-score.

On to CACAGGTA, for which the binding signal worked out at -0.0357 E-score. On to GGTAGAGA, for which the binding signal came to 0.173 E-score. For the sequence AACTACGC, the binding signal was 0.126 E-score. In the case of ACATATTG, the binding signal amounted to 0.232 E-score. On to GCTAAATA, for which the binding signal worked out at 0.32 E-score. For GTGGCAAA, the binding signal was 0.0701 E-score.

Regarding AATCTACT, the binding signal turned out to be 0.43 E-score. For the sequence AACTAGTC, the binding signal came out at 0.0892 E-score.

Turning to TAATTACA, the binding signal amounted to 0.396 E-score. As for CGTAATAG, the figure is 0.247 E-score; as for TAACGGTA, 0.278 E-score. Consider AGCGGTAG, for which the binding signal came out at 0.33 E-score. CTACTACA: the binding signal was 0.366 E-score. Turning to GCTAGTAC, the binding signal is 0.184 E-score. For the sequence AACTAACA, the binding signal was 0.126 E-score. In the case of GACCGGAA, the binding signal amounted to -0.0227 E-score. As to GATATACA, the binding signal was 0.175 E-score. On to AGAATTTG, for which the binding signal was 0.161 E-score. As for CACCTATA, the figure is 0.223 E-score; as for ACGACTTA, 0.051 E-score; as for ACAAACTA, 0.382 E-score. Consider AAAGTACC, for which the binding signal turned out to be 0.291 E-score. As for CTAATTTC, the binding signal amounted to 0.272 E-score. For the sequence CACTATCA, the binding signal turned out to be 0.175 E-score. As for GGGTAGCA, the binding signal is -0.148 E-score. Regarding CCAGTACA, the binding signal came out at 0.0219 E-score. As for AAAAGATA, the figure is 0.137 E-score; as for CACATGTA, 0.162 E-score.

As for CGCAGAAG, the binding signal was -0.171 E-score.

Take AAAAGTGG: the binding signal was determined as 0.0303 E-score. Regarding CGAGTCTA, the binding signal was -0.0403 E-score.

As for AAAGATTA, the binding signal came to 0.212 E-score. With AAGGCGAT, the binding signal was -0.0931 E-score. Regarding AACTAAAC, the binding signal was found to be 0.00571 E-score.

Regarding GTAATTGA, the binding signal was 0.0917 E-score. As for ATCTGTAC, the binding signal was 0.0594 E-score. On to ATGTAAAG, for which the binding signal was 0.164 E-score.

Take AATATATA: the binding signal turned out to be 0.462 E-score. As to CTTATTAC, the binding signal was found to be 0.332 E-score.

On to ACAGGCGT, for which the binding signal is -0.077 E-score. Consider CTATGTTA, for which the binding signal was 0.256 E-score. Turning to TAATAGCA, the binding signal came to 0.276 E-score. As to TGCCTAAA, the binding signal came to -0.0357 E-score.

Regarding CTGTAATA, the binding signal amounted to 0.334 E-score. As for GCAGATAC, the figure is -0.00726 E-score; as for AGCAGTCC, -0.0761 E-score; as for ATGTCCAC, -0.0386 E-score. Consider GCCGCAAC, for which the binding signal was -0.128 E-score. Regarding AGGGTCGC, the binding signal worked out at -0.122 E-score. As for CGTAGGTA, the binding signal was 0.336 E-score. As to AATCGACC, the binding signal was -0.0453 E-score. With AGGTTGCG, the binding signal is -0.0431 E-score. With AAATTTGA, the binding signal is 0.0368 E-score. Regarding TAATTTAA, the binding signal came out at 0.396 E-score.

In the case of CGTAGATA, the binding signal was 0.21 E-score. On to CTACTTTA, for which the binding signal was found to be 0.337 E-score. As for GAACCGAA, the figure is 0.00912 E-score; as for GCGGTTAA, 0.123 E-score.

For the sequence TCGGGCCA, the binding signal is -0.12 E-score.

CATTAATA: the binding signal was found to be 0.186 E-score. Regarding AATTTACA, the binding signal was determined as 0.331 E-score. As for AACTACCG, the figure is 0.41 E-score.

Regarding TACCGATA, the binding signal came out at 0.339 E-score.

Turning to AGAATGCA, the binding signal is 0.038 E-score.

As to AAAATACT, the binding signal was found to be 0.371 E-score. As for TATACAAA, the figure is 0.347 E-score; as for ACCAGGAC, -0.0513 E-score. Take AACTCTCT: the binding signal was 0.0603 E-score. In the case of AAAACTTG, the binding signal stood at -0.0585 E-score. AAAGTACA: the binding signal came out at 0.366 E-score. As for GTACCCAA, the figure is -0.0765 E-score. Consider GTCGGTTA, for which the binding signal is 0.00256 E-score. In the case of TGACAAAA, the binding signal was determined as 0.0786 E-score. As for CTATACTC, the binding signal turned out to be 0.173 E-score. Consider ATATCTAC, for which the binding signal turned out to be 0.377 E-score. Turning to AGAACTAT, the binding signal was 0.268 E-score. Consider GGACTAAA, for which the binding signal worked out at 0.0947 E-score. For TACCATAA, the binding signal worked out at 0.354 E-score. Regarding CCTTAGAC, the binding signal amounted to -0.116 E-score. With ATGTAGTA, the binding signal was found to be 0.407 E-score. Turning to GCAGATTA, the binding signal was 0.028 E-score. With TCATGAAA, the binding signal was 0.0251 E-score. For the sequence CCTTCTAC, the binding signal was 0.235 E-score.

For ACATAGAT, the binding signal was determined as 0.33 E-score. As for GCGGTTCC, the binding signal is -0.143 E-score. As for GTCGAGGA, the figure is -0.0836 E-score; as for ACGCTCAC, -0.0887 E-score; as for TACATACA, 0.253 E-score.

In the case of CTACTAGC, the binding signal was 0.256 E-score. Regarding GTGTATTA, the binding signal stood at 0.11 E-score. For the sequence AGCGACCT, the binding signal was 0.06 E-score. TAGATCAA: the binding signal was 0.156 E-score. Regarding AAATCTAT, the binding signal was found to be 0.4 E-score. As for CTTTAGGC, the figure is -0.0933 E-score; as for CCTCTTCA, -0.193 E-score; as for AAATAGCC, 0.0812 E-score. Take ACAACCAC: the binding signal is -0.126 E-score. On to CATCCAAC, for which the binding signal was found to be -0.0608 E-score. As for ATGTACAG, the binding signal was found to be 0.317 E-score. Regarding CATCATAG, the binding signal was 0.00873 E-score. TAAGGCAA: the binding signal worked out at 0.0603 E-score.

As to AGTCTGGG, the binding signal was -7.1e-05 E-score. For AAATACGA, the binding signal was determined as 0.0254 E-score. On to AGTACAAA, for which the binding signal is 0.342 E-score. As for TACTTGCA, the binding signal was 0.167 E-score. As for TAAAACAA, the figure is 0.0349 E-score. On to GCTATACA, for which the binding signal was found to be 0.176 E-score. For the sequence ATGTACCC, the binding signal is 0.0999 E-score. Take AATTGCTA: the binding signal was 0.328 E-score. In the case of CGGAGAAC, the binding signal worked out at 0.0827 E-score. As to CGTACGTA, the binding signal was determined as 0.05 E-score. As for TCCGAGCA, the figure is 0.113 E-score; as for AGCAGTAT, 0.0236 E-score; as for GCTATGTA, 0.226 E-score.

Consider ACATCCGA, for which the binding signal is -0.00901 E-score. As for CATTTCTA, the figure is 0.306 E-score. AGAGAAGG: the binding signal is -0.195 E-score.

As for GCCCATTA, the binding signal came out at -0.125 E-score.

Consider ATAAAAAT, for which the binding signal is 0.28 E-score. ATCTACAT: the binding signal is 0.342 E-score. As to CATGGTTA, the binding signal came to 0.0882 E-score. Turning to GTCAGAAA, the binding signal is 0.0136 E-score. For AGTACAAG, the binding signal was found to be 0.247 E-score.

For the sequence AGTAATAG, the binding signal was found to be 0.355 E-score. As for AACCAGTA, the binding signal came to 0.278 E-score.

With ATAAAATA, the binding signal came to 0.396 E-score.

On to AAACTAGA, for which the binding signal turned out to be 0.354 E-score. Take ATAATACA: the binding signal is 0.242 E-score. Regarding GTCCCTGA, the binding signal came to -0.188 E-score. As for GTTACAGA, the binding signal turned out to be 0.21 E-score.

Turning to CATAATAC, the binding signal is 0.191 E-score. As for CTATTTAC, the figure is 0.349 E-score; as for CGTAGTAA, 0.205 E-score. Take CTGTGAGA: the binding signal was -0.127 E-score. For the sequence TGACTCCA, the binding signal was -0.0987 E-score. Take AAGTGACT: the binding signal was -0.0548 E-score. Consider ATTTATAG, for which the binding signal stood at 0.358 E-score. For AAGAATCT, the binding signal came out at 0.0962 E-score.

For ATGATATG, the binding signal is 0.226 E-score. For the sequence AAATAGCT, the binding signal amounted to 0.336 E-score. On to AGTAGGTC, for which the binding signal worked out at 0.159 E-score. As to CGCTAGTC, the binding signal was -0.137 E-score. As for ACTTTCTC, the binding signal turned out to be 0.0481 E-score. Regarding ATTTGTAA, the binding signal was found to be 0.203 E-score. In the case of ATAGATAA, the binding signal is 0.325 E-score.

Regarding ACAGAGAG, the binding signal is -0.125 E-score.

Consider TCCCTCGA, for which the binding signal is -0.0813 E-score. As for CATGTAGA, the figure is 0.327 E-score. For CATCAGAC, the binding signal was -0.171 E-score. For ATATTCTA, the binding signal came to 0.408 E-score. In the case of AGTGTACA, the binding signal was determined as 0.141 E-score.

Consider CTTATATC, for which the binding signal came to 0.117 E-score. As for AGACCTAG, the figure is 0.0543 E-score. For GACTTTAC, the binding signal was determined as -0.0515 E-score. As for ATAACTAG, the binding signal is 0.232 E-score. On to ACAAGGAG, for which the binding signal amounted to -0.167 E-score.

As to AGGACCGG, the binding signal came to -0.171 E-score.

Take CTATATGC: the binding signal stood at 0.209 E-score.

Take CATATGTA: the binding signal was found to be 0.36 E-score. As for CGATAAGC, the figure is 0.0146 E-score; as for AAACTATC, 0.36 E-score.

As to GCAATCCC, the binding signal stood at -0.104 E-score. As for TTCTACAA, the figure is 0.362 E-score.
